From PubChem
Shown are actives, neighbours in structure and some others; about 19% of the full set was active somewhere.
IL1B secr inh – qHTS for Inhibitors of Inflammasome Signaling: IL-1-beta AlphaLISA Primary Screen; THP-1 LPS/ATP IL-1B secretion, AlphaLISA, 16 h; stronger effect = lower value; activity change, % at 57.5 µM; hit rate 4.7% among 360,000; AID 743279, 2014; in the data active = activity change below about -50%; inconclusive = mostly about -30% to -49%
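Secreted IL-1B measured by AlphaLISA bead assay after 16 h compound exposure of THP-1 cells; compounds (final up to 57.5 uM) added 1 h before LPS (250 ng/mL) and ATP (1.25 mM) stimulation; lower signal means less secretion.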
TDP1 cell noCPT – qHTS for Inhibitors of human tyrosyl-DNA phosphodiesterase 1 (TDP1): qHTS in cells in absence of CPT | DT40 Tdp1-/- hTDP1 cells, no CPT, ATP luminescence, 48 h | Potency, µM (highest dose often 46.2 µM), without a hit: top-dose activity change, negative = growth inhibition, usual class: inhibitors | hit rate 15% among 420,000; also: potency is read from the fitted curve at half-maximal effect; nearly all actives have a fitted effect of over 55% in size
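Stably hTDP1-transfected Tdp1-null chicken DT40 cells were treated with library compounds minus camptothecin and grown for at least 48 hr at 37 °C, after which cellular ATP was quantified by luminescence.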
HT1080 IDH1KD tx – qHTS for induction of synthetic lethality in tumor cells producing 2HG: qHTS for the HT-1080-IDH1KD cell line; Potency, µM (titrated, usually from 46.1 µM), without a hit: top-dose activity, negative = toxicity, actives largely listed as cytotoxic; AID 686971, 2013; HT-1080 IDH1 knockdown viability, ATP luminescence, 48 h; hit rate 2% among 360,000;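 also: potency is read from the fitted curve at half-maximal effect; 0% = DMSO wells and -100% = cell-free medium wells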
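Luminescent ATP read-out (CellTiter-Glo, 10 min at room temperature) after 48 h compound exposure at 37 °C gave viability of IDH1-knockdown HT-1080 cells. Activity was normalised to DMSO and cell-free wells, then fitted as concentration-response curves.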
ELG1 DNA repair – qHTS screen for small molecules that inhibit ELG1-dependent DNA repair in human embryonic kidney (HEK293T) cells expressing luciferase-tagged ELG1. HEK293T ELG1-luciferase reporter, luminescence, 16 h; DNA damage induced by 5-fluorouridine. Potency, µM (highest dose often 46.1 µM), without a hit: at the highest dose activity change, negative = inhibition, actives largely listed as inhibitors. hit rate 2.3% among 330,000; also: potency is read from the fitted curve at half-maximal effect; nearly all actives have a fitted effect of over 55% in size
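DMSO vehicle served as the neutral condition. Each well held 2,000 cells given 5-fluorouridine plus compound; after 16 hr at 37 °C/5% CO2, ONE-Glo was added and luciferase measured 30 min later.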
DT40 TDP1 CPT – qHTS for Inhibitors of human tyrosyl-DNA phosphodiesterase 1 (TDP1): qHTS in cells in presence of CPT; chicken DT40 Tdp1-/-;hTDP1 cells + 20 nM CPT, ATP luminescence, 48 h; Potency, µM (series often up to 46.2 µM), without a hit: top-dose activity change, negative = growth inhibition, hits mostly inhibitors; hit rate 12% among 420,000; AID 686979, 2013; also: potency is read from the fitted curve at half-maximal effect; nearly all actives have a fitted effect of over 55% in size
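Cell growth measured by CellTiter-Glo luminescence after a minimum 48 h, 37 C compound exposure with 20 nM CPT in Tdp1-knockout DT40 cells stably expressing hTDP1, seeded 400/well; qHTS titration format.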
HT1080NT lethal – qHTS for induction of synthetic lethality in tumor cells producing 2HG: qHTS for the HT-1080-NT fibrosarcoma cell line; HT-1080-NT fibrosarcoma viability, CellTiter-Glo ATP luminescence, 48 h; Potency, µM (highest dose often 46.1 µM), for the others: top-dose activity, negative = less viability, actives largely listed as cytotoxic; hit rate 1.6% among 360,000; AID 686970, 2013;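 also: NT is the 2HG producing partner of a matched IDH1 knockdown line; potency is read from the fitted curve at half-maximal effect; 0% = DMSO-treated cells and -100% = media-only wells without cells; nearly all actives have a fitted effect of over 55% in size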
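Fibrosarcoma NT cells, 750 per well in 5% FBS RPMI, were exposed to compound for 48 hours. Viability: CellTiter-Glo luminescence.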
Active calls of the source: *; ? = inconclusive; . = no result given; [ ] = remark or other dose. Unless noted, calls follow the shape of the dose curve; as a rule, active = well fitted curve in the direction sought with a large enough effect; inconclusive = small, poorly fitted or top-dose-only effect, or another doubt; inactive = no such curve, though single readings can be large; an effect the other way counts as inactive or inconclusive. Unless noted, % is scaled to controls: 0 for no effect and ±100 for the full control effect.

SMILES	IL1B secr inh	TDP1 cell noCPT	HT1080 IDH1KD tx	ELG1 DNA repair	DT40 TDP1 CPT	HT1080NT lethal
CCCn1nc(NC(=O)c2cccs2)c2cc3cc(C)ccc3nc21	-20.7	16.4µM*	-27.6%	?	?	-10.7%
CC(C)C1C(=O)N(Cc2cn(CCC3OCCCO3)nn2)CCS(=O)(=O)N1Cc1ccc(-c2ccc(Cl)c(Cl)c2)cc1 (stereo unspecified)	-80.2*	18.4µM*	?	.	23.1µM*	16.4µM*
COc1ccc2c(c1)c1nnc(SC(C)C)nc1n2C	.	?	-2.7%	.	1.7%	3.4%
Cc1ccc(N(CC(C)C)S(=O)(=O)c2nnc(NC(=O)c3cccs3)s2)cc1	.	23.1µM*	.	.	?	.
NCCOc1ccc(C2CCCCC2)cc1	-186.2*	?	?	?	13µM*	15.0%
COc1ccc(Cc2nn3c(-c4cc(OC)c(OC)c(OC)c4)nnc3s2)cc1	-11.9	?	5.5%	?	?	-5.2%
COc1cccc(NC(=O)Cn2c(=O)n(-c3ccccc3)c(=O)c3oc4ccccc4c32)c1	-5.1	?	?	-15.0%	?	?
O=C(CSc1cccc2cccnc12)Nc1ccc(S(=O)(=O)N2CCOCC2)cc1	-100.9*	?	?	10.5%	?	?
CCOc1ccc(N2C(=O)C(C)CNC2=S)cc1 (stereo unspecified)	-7.9	-9.2%	-1.3%	.	3.8%	-2.9%
Cc1cccc(NC(=O)c2ccc([N+](=O)[O-])s2)c1C	-14.7	20.6µM*	-16.9%	?	14.6µM*	-9.9%
CCn1nc(CC(C)C)cc1C(=O)N1CCCC(Nc2ccc(OC)cc2)C1 (stereo unspecified)	14.5	?	1.0%	-4.8%	?	1.4%
Cc1csc2c(NC3CCN(Cc4ccccc4)CC3)ncnc12	-19.3	16.4µM*	-13.1%	-11.8%	23.1µM*	-2.5%
CCc1ccc(-c2nc(CCl)cs2)cc1	-23.3	?	-2.0%	?	11.6µM*	-2.7%
COc1ccc(/C=C(\C#N)C(=O)NCCc2ccccc2)cc1OCc1ccccc1	-24.9	16.4µM*	?	?	?	-24.3%
COc1ccc(N(S(=O)(=O)c2ccccc2)S(=O)(=O)c2ccccc2)c(N)c1	17.4	?	?	-25.8%	?	?
Cc1cc(C)c(NC(=O)Cn2c(=O)n(-c3ccc(F)cc3)c(=O)c3c(C)c(C(=O)N(C)C)sc32)c(C)c1	.	2.1%	.	.	-23.1%	.
CCCCCCn1c(SCC(=O)Nc2cc(C)on2)nc2ccccc2c1=O	16.2	10µM*	?	27.7%	?	3.8%
CCCSc1nnc(NC(=O)c2cc(=O)c3ccccc3o2)s1	.	-16.6%	.	.	1.4%	.
COC(=O)Nc1ccc(S(=O)(=O)N2CCC(C(=O)N(C)C3CCCCC3)CC2)cc1	2.1	25.9µM*	-6.5%	-16.5%	?	-8.5%
O=C(CSc1ccc2ccccc2n1)N1CCC(c2noc3ccc(F)cc23)CC1	?	11.6µM*	-18.5%	?	16.4µM*	-27.5%
